CF NFkB block – blocks PAF-induced NF-kB reporter in cystic fibrosis cells; KKLEB NF-kB-GFP reporter, GFP fluorescence overnight; inhibition, % at 5 µM; 360,000 tested, 0.86% active;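 active means at least 50% inhibition at 5 µM, scaled per plate between neutral and stimulator controls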;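 further: PAF is a Pseudomonas aeruginosa culture filtrate used as stimulus; plate controls were PAF-stimulated DMSO wells for no effect and unstimulated DMSO wells for full effect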
PAX8 reporter – lowers PAX8-driven luciferase in RMG-I cells; RMG-I TPO-luciferase reporter, SteadyGlo, 24 h; inhibition, % at 12.6 µM; 360,000 tested, 1.2% active; AID 652154;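 active means mean replicate inhibition at least 60% with every replicate also reaching 60%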;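 further: luciferase light reporting Pax8 driven TPO promoter activity; plate controls were median of neutral control wells for no effect and mitoxantrone controls for full effect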
EWS-Fli inh – inhibitors of EWS/Fli oncoprotein transcriptional activity. A673 NR0B1-luciferase reporter, viability-normalised. inhibition, % at 12.6 µM. 350,000 tested, 0.67% active. AID 651661;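 active means mean inhibition of at least 50% after viability correction, with every replicate also passing that limit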;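 further: firefly luciferase signal divided by Alamar Blue viability fluorescence both relative to DMSO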
KKLEB cytotox – reduces viability of KKLEB cystic fibrosis airway cells; KKLEB CF airway cells viability, ATPlite luminescence, overnight; stronger effect = lower value; cells stimulated with P. aeruginosa culture filtrate; activity change (cytotoxicity), % at 5 µM; 360,000 tested, 0.36% active;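 active means corrected activity change at or below -50% at 5 µM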
LGR2 antag – blocks bursicon-induced cAMP signaling via Drosophila LGR2. HEK293 LGR2, CRE-luciferase, bursicon-stimulated, 4 h. inhibition, % at 9.99 µM. 380,000 tested, 0.35% active;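 active means drop in luminescence signal, shown as inhibition above about 50% in the replicate tests, limit read from the data, passing the limit was not always enough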;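 further: agonist challenge used bursicon conditioned medium at about half maximal strength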
Shn3 inh set2 – Schnurri-3 reporter inhibition in Clone20 osteoblasts. inhibition, % at 12.5 µM. 360,000 tested, 0.52% active. Clone20 osteoblast Shn3 3'UTR firefly luciferase, 24 h;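 active means mean inhibition of at least 75% with every replicate also reaching 75%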;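 further: 0% = median of neutral control wells and 100% = pilot-screen positive control compound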
CF NFkB conf – confirmation of cystic fibrosis induced NF-kB inhibitors. shares compounds with CF NFkB block. KKLEB CF airway cells, PAF-induced NF-kB-GFP fluorescence, overnight. inhibition, % at 5 µM. 1,300 tested, 64% active. AID 602472; in the data active means inhibition above about 40%;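 further: stimulus PAF is a Pseudomonas aeruginosa filtrate and not platelet activating factor; plate controls were DMSO wells with stimulus for no effect and unstimulated DMSO wells for full effect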
The depositor's hits bear a star; · = not tested or not shown. An excerpt weighted towards active compounds, which were near 2% of everything screened.

SMILES	CF NFkB block	PAX8 reporter	EWS-Fli inh	KKLEB cytotox	LGR2 antag	Shn3 inh set2	CF NFkB conf
c1csc(Cc2nn3c(-c4ccncc4)nnc3s2)c1	50.3*	11.9	·	4.8	·	5.8	48.7*
COc1ccc2nc(C)cc(SCC(=O)N/N=C/c3ccccc3)c2c1	25.3	26.7	·	-3.3	2.1	-1.7	·
CC(C)(C)OC(=O)NCCCCCNC(=O)c1nc[nH]c1C(=O)NCC(=O)OCc1ccccc1	73.9*	10.4	-1.0	-6.1	84.5*	29.5	72.3*
COc1cc(NC(=O)c2cccc([N+](=O)[O-])c2)ccc1NC(=O)c1ccco1	-26.5	8.7	1.3	17.7	·	0.4	·
COc1cc(C(=O)NC2CCCc3ccccc32)cc(OC)c1OC (centres undefined)	3.5	-1.8	-34.6	-5.9	-12.1	10.4	·
CCCc1nnc(NC(=O)c2nc(S(=O)(=O)Cc3ccc(C)cc3)ncc2Cl)s1	90.5*	21.2	·	-32.9	-14.7	91.3*	91.2*
COc1ccccc1-c1cn(CC[C@H]2CC[C@H](NC(=O)C3CCOCC3)[C@H](CO)O2)nn1	·	15.3	-2.9	·	0.2	·	·
C[C@@H]1CN([C@H](C)CO)S(=O)(=O)c2ccc(C#Cc3ccc(F)cc3)cc2O[C@@H]1CN(C)C(=O)NC1CCCCC1	·	58.3	11.4	·	22.5	·	·
Cc1cccc(S(=O)(=O)N2C[C@@H]3[C@H](c4ccccc42)[C@H](CO)N3Cc2ccc3c(c2)OCO3)c1	·	44.5	17.8	·	14.3	·	·
Cc1ccc(S(=O)(=O)Nc2ccc3c(c2)C(=O)N([C@H](C)CO)C[C@@H](C)[C@@H](CN(C)Cc2ccc(Cl)c(Cl)c2)OCCCC[C@H](C)O3)cc1	·	54.5	2.7	·	-2.0	·	·
O=C(NC[C@H]1[C@@H](c2ccccc2)[C@H](CO)N1C(=O)C1CC1)NC1CCCC1	·	-3.1	5.1	·	11.0	·	·
Cc1ccc(C(=O)Nc2cccc(C(F)(F)F)c2)cc1NC(=O)c1ccno1	59.5*	18.7	-3.6	-3.8	9.4	4.4	71.1*
O=[N+]([O-])c1cccc(-c2ccc(/C=N/Nc3nc(N4CCCCC4)nc(N4CCCCC4)n3)o2)c1	55.3*	-2.1	24.1	-16.7	-0.7	17.1	39.2
Fc1ccc(Nc2ccnc(Nc3ccc(F)cc3)n2)cc1	57.6*	-13.8	-60.4	-16.9	-53.3	-32.8	56.1*
COC(=O)N1C(=O)[C@@](c2ccccc2)(C(C)C)N1C(=O)OC	58.0*	·	·	5.9	·	16.8	51.1*
COCC(=O)N1C[C@@H](C)[C@H](OC)CN(C)C(=O)c2ccc(NC(=O)C3CCC3)cc2OC[C@@H]1C	·	·	8.4	·	7.4	·	·
CCOC(=O)C1=C(CC)Nc2ccccc2N=C1NC(=O)Nc1ccc(Cl)c(Cl)c1	56.1*	62.1*	·	-24.7	32.1	22.9	100.8*
O=C(Nc1nc2c(F)cc(F)cc2s1)c1ccc([N+](=O)[O-])o1	85.6*	11.4	-10.9	-41.2	-36.6	-75.4	16.1
O=C(NCc1ccco1)c1nc2c(nnn2Cc2ccccc2Cl)c(=O)[nH]1	89.7*	·	6.5	-48.8	92.8*	11.1	99.9*
COc1ccc2cc3c(N)nn(C(=O)c4ccc(Cl)c([N+](=O)[O-])c4)c3nc2c1	65.3*	-0.2	-3.5	-7.4	·	9.7	38.6
CCOc1ccccc1-c1cc(C(=O)N/N=C/c2cccnc2)c2ccccc2n1	1.2	-0.8	0.0	-4.8	·	-4.9	·
O=C(COC(=O)c1ccc2[nH]c3c(c2c1)CCCC3)Nc1ccccc1Cl	56.3*	-3.6	-14.1	-38.3	11.2	-1.1	54.0*
COc1ccc(S(=O)(=O)N(C)C[C@H]2Oc3ncc(/C=C/c4ccccc4)cc3C(=O)N([C@H](C)CO)C[C@@H]2C)cc1	·	36.2	15.6	·	·	·	·
COc1cccc(NC(=O)c2nc(S(C)(=O)=O)ncc2Cl)c1	87.6*	11.3	59.1*	-37.3	1.5	96.6*	61.0*
O=C(N[C@H]1CC[C@@H](CC(=O)N2CCc3ccccc3C2)O[C@@H]1CO)C1CCC1	·	-3.9	-1.9	·	-4.9	·	·
SMILES	CF NFkB block	PAX8 reporter	EWS-Fli inh	KKLEB cytotox	LGR2 antag	Shn3 inh set2	CF NFkB conf
O=C(Nc1ccc2oc(-c3ccncc3)nc2c1)c1ccccc1	-24.5	-7.3	-15.5	8.7	-11.1	-3.6	·
C=CC[C@@H](CC(=O)N(CCO)Cc1ccccc1)C(=O)NC[C@H](OC(=O)[C@@H](CC=C)Cc1ccc(F)cc1)c1ccccc1	73.2*	83.6*	-2.3	-4.1	2.6	17.9	92.2*
O=C(c1cccc(Cl)c1)N1CCN(c2ccccn2)CC1	-3.1	·	·	8.8	·	-9.1	·
COc1ccc2c3c(n(C)c2c1)[C@@H](CO)N(C(=O)Nc1ccccc1F)CC31CCN(C(=O)c2ccccc2)CC1	·	·	6.8	·	-31.7	·	·
Cc1cccc(C(=O)N[C@H](C(=O)Nc2nc3ccccc3[nH]2)C(C)C)c1	65.7*	58.5	56.0*	-29.6	33.9	28.3	83.4*
COC(C/C=C/C(=O)[C@H](C)OCc1ccccc1)OC	58.4*	·	·	-16.4	·	-62.1	-34.6
CO[C@@H]1CN(C)C(=O)c2cc(NC(=O)Nc3ccccc3F)ccc2OC[C@@H](C)N(Cc2ccccc2F)C[C@H]1C	·	·	5.6	·	14.1	·	·
Oc1c(C(c2ccccc2)N2CCOCC2)ccc2ccccc12 (centres undefined)	79.0*	86.7*	0.2	-44.4	1.1	10.9	-12.7
CCN1CCN(c2ccc(S(=O)(=O)N3CCCCC3)cc2NC(=O)Cc2ccccc2)CC1	56.9*	8.7	-0.5	-48.2	-9.3	-17.8	17.5
COCCn1c(=NC(=O)c2sc3ccccc3c2Cl)sc2cc(S(N)(=O)=O)ccc21	55.1*	23.3	·	-45.8	10.2	69.7	23.8
Cc1ccc(C(C(=O)NCc2ccccc2)N(Cc2cccs2)C(=O)c2ccc3c(c2)OCCO3)cc1 (centres undefined)	90.7*	44.8	9.9	-16.0	31.7	44.8	104.7*
Cc1nc(N)c(C#N)c(-c2cccnc2)c1-c1ccccc1	63.4*	-60.5	-11.8	-5.4	-5.7	23.1	68.0*
COC(=O)c1ccc2nc(NC(=O)CCS(=O)(=O)c3ccccc3)sc2c1	58.0*	57.9	-39.6	-33.7	-5.1	11.4	30.0
COc1cccc(C#Cc2ccc3c(c2)[C@H]2[C@H](CCN2S(=O)(=O)c2cccc(OC)c2)[C@@H](CO)N3)c1	·	1.8	·	·	-1.2	·	·
CCCOc1ccc(C(=O)OCCN(CC)CC)cc1N	75.2*	-8.9	-9.1	4.0	10.9	-4.2	16.3
Cn1cc([N+](=O)[O-])c(C(=O)Nc2ccc(-c3nc4ccccc4o3)cc2)n1	67.8*	20.3	-64.2	-35.9	-49.9	7.3	-86.6
CCN(CC)S(=O)(=O)c1cccc(NC(=O)Nc2cccc(C(F)(F)F)c2)c1	63.0*	102.0*	·	-30.8	·	65.3	38.0
Cc1c(Cl)cccc1N=C1SCCN1C(=O)CN1C(=O)NC2(CCCC2)C1=O	52.9*	22.8	-26.7	-30.6	-10.4	-20.3	40.0*
CC(=O)Nc1ccc2c(c1)C(=O)N(C)[C@@H]1CC[C@H](CC(=O)Nc3cn(C)nc3C)O[C@H]1CO2	·	5.0	4.6	·	9.9	·	·
Cc1cnc(C=O)c2cccc([N+](=O)[O-])c12	83.2*	-3.6	-6.2	-38.2	16.7	3.3	65.1*
